# Laboratory results taken from PubChem BioAssay (NCATS).
# Results filed as inconclusive are left out. A number with no mark means an inactive call. The source made the active and inactive calls. Unless noted, calls come from the whole dose curve.
# Columns and labels:
# [1] = Cell Viability - MRC5 (AID 434); conditions: MRC5 lung fibroblast viability, qHTS;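 note: potency is the fitted concentration of half-maximal effect; cells exposed to compound for 40 hours at 37 °C; potency reflects cytotoxicity seen as loss of intracellular ATP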
# In short: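 AC50 values come from Hill-equation fits of intracellular ATP loss, measured by CellTiter-Glo luminescence. Normal lung fibroblasts (MRC5) had 40 hr compound treatment at 37 C, normalized between DMSO and 100 uM tamoxifen.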
# [2] = Cell Viability - SK-N-SH (AID 435); conditions: SK-N-SH neuroblastoma cell viability qHTS;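 note: potency is the fitted concentration of half-maximal effect; compound exposure lasted 40 h at 37 °C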
# In short: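 Human neuroblastoma line, 40 h exposure at 37 °C, ATP quantified via luciferase luminescence; DMSO and 100 uM tamoxifen define 0 and 100% inhibition for AC50 fitting.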
# [3] = AP1 Signaling Pathway (AID 357; active = well fitted curve in either direction with a large enough effect, not every such curve was filed as active; note: % is set by controls: 0 for no effect and ±100 for the full control effect); conditions: ME-180 AP-1-bla reporter, EGF-induced, beta-lactamase ratio, 5 h
# In short: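 ME-180 cells with beta-lactamase reporter under AP-1 response element, stimulated with EC50 EGF; compounds tested in titration series, 5 h at 37 °C. CCF4 substrate added 2.5 h at room temperature; 460/530 nm emission ratio gave %activity and AC50.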
# [4] = NFAT Signaling Pathway (AID 444; active = well fitted curve in either direction with a large enough effect, not every such curve was filed as active;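 note: carbachol stimulus at about its EC50 of 1 µM final; % is set by controls: 0 for no effect and ±100 for the full control effect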); conditions: Jurkat NFAT-bla M1, carbachol, beta-lactamase ratio, 5 h
# In short: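 Read-out: CCF4 FRET ratio (460 nm/530 nm) after 1 h RT dye loading, used for %activity and AC50 from titration series. Cells: Jurkat NFAT-β-lactamase/M1 line, treated with compound plus 1 uM carbachol for 5 h, 37 °C.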
# [5] = molecular target: Cytochrome P450 1A2 (Homo sapiens) (UniProt P05177); assay: p450-cyp1a2 (AID 410); conditions: recombinant CYP1A2, luciferin-ME demethylation, luminescence; series mostly up to 25.6 µM; note: potency is the fitted concentration of half-maximal effect
# Chain of Cytochrome P450 1A2 (Homo sapiens) (P05177 whole entry, looked up): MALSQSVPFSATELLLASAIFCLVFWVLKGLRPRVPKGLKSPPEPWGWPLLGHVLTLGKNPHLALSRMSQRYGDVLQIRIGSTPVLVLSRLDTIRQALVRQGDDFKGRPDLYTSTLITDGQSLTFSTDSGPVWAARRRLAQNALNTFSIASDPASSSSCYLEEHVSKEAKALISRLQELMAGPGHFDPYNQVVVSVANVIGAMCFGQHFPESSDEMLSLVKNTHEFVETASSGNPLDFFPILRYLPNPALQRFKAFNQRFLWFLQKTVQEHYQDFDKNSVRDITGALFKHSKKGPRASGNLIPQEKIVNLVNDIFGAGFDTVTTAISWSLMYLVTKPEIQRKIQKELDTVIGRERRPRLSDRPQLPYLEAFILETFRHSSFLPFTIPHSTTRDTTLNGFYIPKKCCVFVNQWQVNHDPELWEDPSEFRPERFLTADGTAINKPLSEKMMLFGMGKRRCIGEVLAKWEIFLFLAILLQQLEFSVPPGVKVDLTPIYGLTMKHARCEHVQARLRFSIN
# In short: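 20nM CYP1A2, 100uM Luciferin-ME (=Km), 100mM KPO4; cpd 10 min RT; +NADPH regen, 60 min RT; stop/detect 20 min; luminescence. Normalized to furafylline 57 uM = full inhibition.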
# [6] = Cell Viability - BJ (AID 421); conditions: BJ fibroblast viability, qHTS;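 note: potency is the fitted concentration of half-maximal effect; cells exposed to compound for 40 hours at 37 °C before readout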
# In short: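 Cytotoxicity as drop in intracellular ATP (CellTiter-Glo, 20 min RT) after 40 hr compound exposure of BJ fibroblasts at 37 °C. Titrations scaled between DMSO and 100 uM tamoxifen, Hill-fitted for AC50.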
# [7] = Cell Viability - Hek293 (AID 427;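 active = compounds whose dose-response curve shows a full or clear partial loss of cell viability, called from curve shape rather than a numeric limit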;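 note: potency is the fitted concentration of half-maximal effect; cells exposed to compound for 40 hours at 37 °C before reading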); conditions: qHTS
# In short: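 Luminescent ATP content (CellTiter-Glo, 20 min at room temperature) was measured after a 40 hr, 37 °C compound exposure of HEK293 cells. AC50 values came from Hill-equation fits of qHTS concentration-response data normalized to DMSO and 100 uM tamoxifen.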
# [8] = Cell Viability - HepG2 (AID 433); conditions: qHTS;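 note: potency is the fitted concentration of half-maximal effect; cells exposed to compound for 40 hours; potency for ATP loss meaning cytotoxicity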
# In short: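 In this qHTS format, a 40 h, 37 °C compound incubation of HepG2 cells in complete medium precedes a 20 min CellTiter-Glo step at room temperature. Tamoxifen and doxorubicin serve as positive controls; Hill-equation fits yield AC50.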
# [9] = Cell Viability - Jurkat (AID 426;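 active = dose-dependent loss of cell ATP signal giving a full or clear fitted curve, ranked by lower potency value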;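 note: potency is the fitted concentration of half-maximal effect; cells exposed to compound for 40 hours at 37 °C before ATP read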); conditions: qHTS
# In short: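 Luminescent ATP read-out (CellTiter-Glo, 20 min at room temperature) after 40 hr compound exposure at 37 °C of Jurkat E6-1 cells, 5000/well. Decreased ATP taken as cytotoxicity; AC50 from standard Hill equation.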
structure (smiles),measurement,setting,value
Oc1c(I)cc(Cl)c2cccnc12,Potency,[1],44.2 µM (active)
same,Potency,[2],38.6 µM (active)
CCN1CCN(c2cc3c(cc2F)c(=O)c(C(=O)O)cn3C2CC2)CC1,"activity change, negative = inhibition",[3]; at 17.2 µM (top of the series),4.63%
same,"activity change, negative = inhibition",[4]; at 17.2 µM (top of the series),3.59%
CN1CCC[C@@H]1c1cccnc1,"activity change, negative = inhibition",[3]; at 38 µM (top of the series),12.2%
same,"activity change, negative = inhibition",[4]; at 38 µM (top of the series),-1.61%
CNCC[C@@H](Oc1ccccc1C)c1ccccc1,Potency,[5],15.8 µM (active)
O=C1OC(c2ccc(O)cc2)(c2ccc(O)cc2)c2ccccc21,Potency,[6],> 92 µM
same,Potency,[7],> 92 µM
same,Potency,[8],> 92 µM
same,Potency,[1],> 92 µM
same,Potency,[2],> 92 µM
same,"activity change, negative = inhibition",[4]; at 17.2 µM (top of the series),-4.2%
COc1cccc2c1C(=O)c1c(O)c3c(c(O)c1C2=O)C[C@@](O)(C(=O)CO)C[C@@H]3O[C@H]1C[C@H](N)[C@H](O)[C@H](C)O1,Potency,[6],0.177 µM (active)
same,Potency,[9],0.0218 µM (active)
same,Potency,[7],0.0255 µM (active)
same,Potency,[8],> 92 µM
same,Potency,[2],0.0168 µM (active)
C[C@]12CC[C@@H]3c4ccc(O)cc4CC[C@H]3[C@@H]1CC[C@@H]2O,Potency,[6],> 92 µM
same,Potency,[9],25.8 µM (active)
same,Potency,[8],> 92 µM
same,Potency,[1],> 92 µM
CCN(CCCCOC(=O)c1ccc(OC)c(OC)c1)C(C)Cc1ccc(OC)cc1 (stereo not given),"activity change, negative = inhibition",[3]; at 17.2 µM (top of the series),-6.87%
same,"activity change, negative = inhibition",[4]; at 17.2 µM (top of the series),-93.3% (active)
COC1=CC(=O)C[C@@H](C)[C@]12Oc1c(Cl)c(OC)cc(OC)c1C2=O,Potency,[6],> 92 µM
same,Potency,[7],> 92 µM
same,Potency,[8],> 92 µM
same,Potency,[1],> 92 µM
O=c1ccc2ccccc2o1,Potency,[6],> 92 µM
same,Potency,[9],> 92 µM
same,Potency,[7],> 92 µM
same,Potency,[8],> 92 µM
same,Potency,[1],> 92 µM
same,Potency,[2],> 92 µM
C[C@@H]1C(=O)NC2=Nc3cccc(Cl)c3CN21,"activity change, negative = inhibition",[3]; at 38 µM (top of the series),9.37%
same,"activity change, negative = inhibition",[4]; at 38 µM (top of the series),-0.581%
C[C@@H]1C[C@H]2[C@@H]3CCC4=CC(=O)C=C[C@]4(C)[C@@]3(F)[C@@H](O)C[C@]2(C)[C@H]1C(=O)CO,"activity change, negative = inhibition",[3]; at 17.2 µM (top of the series),0.15%
same,"activity change, negative = inhibition",[4]; at 17.2 µM (top of the series),-16.3%
CC(=O)OCC(=O)[C@@]12OC(C)(C)O[C@@H]1C[C@H]1[C@@H]3C[C@H](F)C4=CC(=O)C=C[C@]4(C)[C@@]3(F)[C@@H](O)C[C@@]12C,"activity change, negative = inhibition",[3]; at 17.2 µM (top of the series),-9.69%
same,"activity change, negative = inhibition",[4]; at 17.2 µM (top of the series),15.1%
Nc1cc(Cl)c(NC2=NCCN2)c(Cl)c1,"activity change, negative = inhibition",[3]; at 38 µM (top of the series),2.68%
same,"activity change, negative = inhibition",[4]; at 38 µM (top of the series),-7.69%
CC(O)C(=O)O (stereo not given),Potency,[6],> 92 µM
same,Potency,[9],> 92 µM
same,Potency,[7],> 92 µM
same,Potency,[8],> 92 µM
same,Potency,[1],> 92 µM
same,Potency,[2],> 92 µM
CC(=O)OCC(=O)[C@@]1(OC(C)=O)[C@@H](C)C[C@H]2[C@@H]3C[C@H](F)C4=CC(=O)C=C[C@]4(C)[C@@]3(F)[C@@H](O)C[C@@]21C,"activity change, negative = inhibition",[3]; at 17.2 µM (top of the series),-3.12%
same,"activity change, negative = inhibition",[4]; at 17.2 µM (top of the series),17.4%
